The list is not random: actives were taken first. Their share in the collection is about 2.4%.
D2 ag-1 = agonists of human D2 dopamine receptor (beta-arrestin); P14416; DiscoveRx PathHunter D2 beta-arrestin, luminescence, 90 min; 100% = 57 uM dopamine signal; activation, % (concentration not given with the values); actives 0.084% (n = 360,000); AID 624465; in the data active = activation above about 40%; inconclusive = between about 15% and that limit
Target sequence (P14416 whole entry, looked up): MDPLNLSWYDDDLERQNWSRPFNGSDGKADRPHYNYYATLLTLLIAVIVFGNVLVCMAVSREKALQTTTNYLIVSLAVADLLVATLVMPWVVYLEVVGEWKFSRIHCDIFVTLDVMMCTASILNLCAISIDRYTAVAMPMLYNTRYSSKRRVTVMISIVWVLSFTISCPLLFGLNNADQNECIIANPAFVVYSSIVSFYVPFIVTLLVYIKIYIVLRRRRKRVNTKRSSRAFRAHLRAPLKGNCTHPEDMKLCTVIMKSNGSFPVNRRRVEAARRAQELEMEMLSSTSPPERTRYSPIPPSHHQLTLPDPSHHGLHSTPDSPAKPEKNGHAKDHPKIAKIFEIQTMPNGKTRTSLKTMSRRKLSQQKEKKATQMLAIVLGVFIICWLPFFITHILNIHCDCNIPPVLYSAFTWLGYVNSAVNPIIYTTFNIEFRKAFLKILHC
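Agonist mode: compounds alone added to overnight-plated D2 PathHunter cells for 90 min at 37 C, with 57 uM final dopamine (EC100) defining full response. Beta-arrestin recruitment detected by chemiluminescent reagent, read after 1 h at ambient temperature.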
D2 PAM-1 = positive allosteric modulators of human D2 dopamine receptor; P14416; DiscoveRx D2 beta-arrestin cells, luminescence, 90 min; 100% = 57 uM dopamine signal; potentiation, % (no concentration beside the values); actives 0.23% (n = 360,000); in the data active = potentiation above about 50%; inconclusive = mostly about 30% to 49%
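D2 cells co-treated with compound plus 50 nM dopamine (EC20) for 90 min at 37 deg C to detect potentiation. Beta-arrestin recruitment was read as enzyme-fragment luminescence after 1 h at ambient temperature. Full response was set by 57 uM dopamine.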
D2 PAM-2 = positively modulates the human D2 dopamine receptor allosterically; HEK293 T-REx D2, calcium flux, EC20 dopamine potentiation; actives 0.34% (n = 340,000); P14416; potentiation, % at 10 µM;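 active = potentiation over 3 SD above the plate norm, cut at about 30% in these data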
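Tetracycline-induced HEK293 T-REx cells force-coupled to calcium signalling expressed D2; compounds were pin-added after a 10 s baseline, read kinetically 180 s, then an EC20 dopamine challenge followed with a further 180 s calcium read.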
D2 antag = D2 dopamine receptor (human) antagonism. HEK293 TREx D2 cells, calcium flux, dopamine EC80. inhibition, % at 10 µM. actives 2% (n = 340,000); in the data active = inhibition above about 30%; inactive = below that, where a call was filed
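HEK293 T-REx D2 cells, tet-induced, calcium dye no-wash. Cpd pintool add, 180 s kinetic, then EC80 DA, 180 s kinetic. Ca flux read.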
D2 ag-2 = agonists of human D2 dopamine receptor | actives 0.53% (n = 340,000) | activation, % at 2 µM | HEK293 T-REx D2 cells, calcium flux agonist mode;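 active = activation over 3 SD above normal in the single-dose calcium agonist read, cut at about 30% in these data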
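In this primary screen, compounds producing a positive calcium signal within 180 s of addition to tetracycline-induced, force-coupled HEK293 Trex D2 cells are flagged; cells are dye-loaded with a no-wash calcium kit beforehand.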
A number is an active result; . = inactive; ? = inconclusive; / = no result shown.

SMILES | D2 ag-1 | D2 PAM-1 | D2 PAM-2 | D2 antag | D2 ag-2
CC1CCCN(CCCCOc2cccc(Br)c2)C1 (stereo not given) | . | . | . | 75.0 | .
COc1ccc(/C=C/C(=O)NC(=S)NNC(=O)c2c(-c3ccccc3)noc2C)cc1 | . | . | . | . | .
Cc1cc(C)cc(NC(=O)CSc2oc(-c3cccs3)nc2S(=O)(=O)c2ccc(Br)cc2)c1 | / | / | . | / | .
Cc1cccn2c(=O)nc(SCC(=O)N3CCCCC3)nc12 | . | . | . | . | .
CC(C)N(Cc1ccccc1)C(=O)/C=C/c1ccccc1[N+](=O)[O-] | . | . | . | . | .
COc1ccc(CN2CCN(c3ccccc3OC)CC2)cc1OC | . | . | . | 66 | .
COc1ccc(/C=C2\SC(N3CCc4ccccc4C3)=NC2=O)cc1OC | . | . | . | 53.1 | .
CC(C)N(C(=O)/C=C/c1cccc([N+](=O)[O-])c1)C(C)C | . | . | . | . | .
Cc1c(C)n(Cc2ccc(F)cc2)c2ccc(C(=O)N3CCN(c4ccc(F)cc4)CC3)cc12 | / | / | . | / | /
COc1ccc(S(=O)(=O)c2cnc3ccc(Cl)cc3c2N2CCCCC2C)cc1 (stereo not given) | / | / | . | / | .
CCC(=O)N1CCc2cc(S(=O)(=O)CCC(=O)Nc3ccc(CC)cc3)ccc21 | . | . | . | . | .
Cc1ccc(CNC(=O)CSCc2ccccc2C)cc1 | / | / | / | / | .
O=C(CCN1CCN(c2ccc(Cl)cc2)CC1)Nc1ccccc1F | . | . | . | 36 | .
C/C(CCN1CCCCc2nc(C)c(C)cc21)=N\O[C@H](C)c1cn([C@H](CO)Cc2ccccc2)nn1 | / | / | . | . | .
O=C1CSC(=S)N1/N=C/c1cc(Br)c(O)c(Br)c1 | . | . | . | . | 84.6
N#Cc1ccc(OC(=O)c2cc(-c3ccc(Cl)cc3)on2)cc1 | / | / | . | / | .
COc1ccc(-n2nc([N+](=O)[O-])c(=NCCc3ccc(C)cc3)n2O)cc1 | ? | 70.9 | . | . | .
Cc1ccc(OC(=O)COc2ccccc2C)cc1 | . | . | . | . | .
CC(C)C(NC(=O)c1ccc(C(C)(C)C)cc1)C(=O)Nc1cccc(S(N)(=O)=O)c1 (stereo not given) | . | . | 37 | . | .
Cc1cc(C)c2oc(C(=O)Nc3c(C(=O)c4ccccc4)oc4ccccc34)cc(=O)c2c1 | / | / | . | / | .
COc1cc2ccccc2cc1C(=O)Nc1ccc(Cl)c(-c2nc3ccccc3o2)c1 | / | / | . | / | .
CCN(CC)CCNCc1ccc(-c2ccc(Cl)cc2)o1 | . | . | . | 33.4 | .
CCc1ccc(-n2c(N3CCN(c4ccc(F)cc4)CC3)nc3ccccc3c2=O)cc1 | / | / | . | / | .
O=C(CC1NCCN(Cc2ccccc2)C1=O)Nc1ccc(Cl)cc1 (stereo not given) | . | . | . | . | .
CN(CCOc1ccc(F)cc1)Cc1ccccc1 | . | . | . | . | .
SMILES | D2 ag-1 | D2 PAM-1 | D2 PAM-2 | D2 antag | D2 ag-2
O=C1c2ccccc2C(=O)N1CCCc1nc(-c2ccccn2)no1 | . | . | . | 35.9 | .
C=CCNCCCCOc1ccccc1-c1ccccc1 | . | . | . | 49.2 | .
O=C1CCCc2ccccc2N1 | . | . | 45.9 | . | .
CCN1CCc2c(sc(NC(=O)c3ccc(S(=O)(=O)N(CCOC)CCOC)cc3)c2C(N)=O)C1 | / | / | . | / | .
CCCOc1ccc(C(=O)NCC(c2cccs2)N(C)C)cc1OC (stereo not given) | . | . | . | . | .
CCOc1cc(/C=N/Nc2nc(-c3cccc(S(=O)(=O)N4CCCC4)c3)cs2)ccc1O | ? | 118.7 | . | . | .
Cc1cccn2c(=O)nc(SCC(=O)N3CCCCCC3)nc12 | . | . | . | 31 | .
CCOC(=O)N1CCc2c(sc3c2c(=O)n(-c2ccc(F)cc2)c(=O)n3CC(=O)c2ccc(Cl)cc2)C1 | / | / | . | / | .
Cc1ccc(S(=O)(=O)CCN2CCN(c3ccccn3)CC2)cc1 | . | . | . | . | .
CSCCC(NC(=O)c1ccco1)C(=O)N1CCCC(C(F)(F)F)C1 (stereo not given) | . | . | . | 31 | .
COc1cccc(CC(=O)OC(C)C(=O)NCc2ccc3c(c2)OCO3)c1 (stereo not given) | . | . | . | 55 | .
O=C(COc1ccc(F)cc1)OCc1cc(=O)n2nc(-c3cccs3)sc2n1 | / | / | . | / | .
CC(=O)Nc1ccc(OCC(O)CN2CCN(S(=O)(=O)c3ccc(NC(C)=O)cc3)CC2)cc1 (stereo not given) | . | . | . | . | .

From PubChem BioAssay
